Experimental findings from publication PMC7862700, “An all-to-all approach to the identification of sequence-specific readers for epigenetic DNA modifications on cytosine” are described below.

Assay in all cases: DAPPL (digital affinity profiling via proximity ligation, sequencing); 10 mM Tris-HCl pH 7.5, 50 mM NaCl, 1 mM DTT, 4% glycerol, room temperature, 30 min; GST-TFs on glutathione beads, 16-mer random dsDNA library, 0.1% formaldehyde crosslink after washing; high values mean tight binding
One assay addresses T1, FLI1 (Homo sapiens, UniProt Q01543 1-452).
T1 sequence: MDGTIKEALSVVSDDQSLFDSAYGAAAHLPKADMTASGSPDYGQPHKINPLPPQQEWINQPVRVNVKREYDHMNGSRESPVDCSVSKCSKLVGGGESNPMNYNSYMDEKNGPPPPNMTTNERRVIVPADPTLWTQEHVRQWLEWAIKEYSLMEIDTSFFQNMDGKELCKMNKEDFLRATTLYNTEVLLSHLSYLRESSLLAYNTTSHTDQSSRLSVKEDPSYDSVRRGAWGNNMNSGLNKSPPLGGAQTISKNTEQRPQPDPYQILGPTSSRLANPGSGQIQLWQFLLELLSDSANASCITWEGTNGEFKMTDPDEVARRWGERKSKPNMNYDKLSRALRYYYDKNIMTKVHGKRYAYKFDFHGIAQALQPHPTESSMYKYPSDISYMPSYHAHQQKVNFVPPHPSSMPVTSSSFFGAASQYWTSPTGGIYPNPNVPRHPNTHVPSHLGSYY
The settings on record: protein: recombinant; tags: N-terminal GST; dsDNA, one strand shown. The gist of the method: (§1)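 Each value of binding signal is a hexamer's read frequency for a factor divided by the same hexamer's frequency in the tag-only sample. Barcoded, bead-captured GST fusions of human transcription factors made in yeast were pooled with that sample and incubated with 200 nmole of a random double-stranded 16-mer DNA library in Tris/NaCl/DTT/glycerol buffer at room temperature for 30 min. Washing, 0.1% formaldehyde crosslinking, proximity ligation, PCR and Illumina NextSeq500 sequencing followed.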

In the next assay the target is T2, ELK1 (Homo sapiens, UniProt P19419 1-428).
T2 sequence: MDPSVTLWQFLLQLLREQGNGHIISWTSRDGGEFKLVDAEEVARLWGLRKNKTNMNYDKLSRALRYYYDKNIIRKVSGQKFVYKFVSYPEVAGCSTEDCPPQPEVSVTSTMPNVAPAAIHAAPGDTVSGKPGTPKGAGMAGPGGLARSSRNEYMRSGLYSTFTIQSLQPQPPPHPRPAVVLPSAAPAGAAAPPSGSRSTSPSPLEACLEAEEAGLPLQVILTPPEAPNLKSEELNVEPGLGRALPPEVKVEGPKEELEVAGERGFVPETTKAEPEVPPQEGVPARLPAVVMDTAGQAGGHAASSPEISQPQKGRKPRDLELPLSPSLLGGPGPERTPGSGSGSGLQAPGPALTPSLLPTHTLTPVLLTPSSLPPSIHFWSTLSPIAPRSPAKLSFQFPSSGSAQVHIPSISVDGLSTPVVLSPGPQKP
The settings on record: protein: recombinant; tags: N-terminal GST; dsDNA, one strand shown. Put shortly: as §1

Another assay addresses T3, GABPA (Homo sapiens, UniProt Q06546 1-454).
T3 sequence: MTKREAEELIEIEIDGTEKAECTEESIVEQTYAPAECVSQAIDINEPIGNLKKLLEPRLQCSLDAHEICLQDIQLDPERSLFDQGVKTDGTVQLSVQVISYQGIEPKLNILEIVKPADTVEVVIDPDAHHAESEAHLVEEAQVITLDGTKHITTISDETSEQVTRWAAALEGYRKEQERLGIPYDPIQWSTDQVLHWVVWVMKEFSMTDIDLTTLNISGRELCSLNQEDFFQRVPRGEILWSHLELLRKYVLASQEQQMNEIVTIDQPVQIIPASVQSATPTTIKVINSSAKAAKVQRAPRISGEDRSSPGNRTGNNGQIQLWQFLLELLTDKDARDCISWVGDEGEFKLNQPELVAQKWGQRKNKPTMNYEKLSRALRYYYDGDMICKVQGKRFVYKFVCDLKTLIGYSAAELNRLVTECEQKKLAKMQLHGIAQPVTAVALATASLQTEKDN
The settings on record: protein: recombinant; tags: N-terminal GST; dsDNA, one strand shown. The gist of the method: as §1

Another assay deals with ELF1 (Homo sapiens, UniProt P32519 1-619). The settings on record: protein: recombinant; tags: N-terminal GST; dsDNA, one strand shown. Put shortly: as §1
Chain of ELF1 (P32519 whole entry): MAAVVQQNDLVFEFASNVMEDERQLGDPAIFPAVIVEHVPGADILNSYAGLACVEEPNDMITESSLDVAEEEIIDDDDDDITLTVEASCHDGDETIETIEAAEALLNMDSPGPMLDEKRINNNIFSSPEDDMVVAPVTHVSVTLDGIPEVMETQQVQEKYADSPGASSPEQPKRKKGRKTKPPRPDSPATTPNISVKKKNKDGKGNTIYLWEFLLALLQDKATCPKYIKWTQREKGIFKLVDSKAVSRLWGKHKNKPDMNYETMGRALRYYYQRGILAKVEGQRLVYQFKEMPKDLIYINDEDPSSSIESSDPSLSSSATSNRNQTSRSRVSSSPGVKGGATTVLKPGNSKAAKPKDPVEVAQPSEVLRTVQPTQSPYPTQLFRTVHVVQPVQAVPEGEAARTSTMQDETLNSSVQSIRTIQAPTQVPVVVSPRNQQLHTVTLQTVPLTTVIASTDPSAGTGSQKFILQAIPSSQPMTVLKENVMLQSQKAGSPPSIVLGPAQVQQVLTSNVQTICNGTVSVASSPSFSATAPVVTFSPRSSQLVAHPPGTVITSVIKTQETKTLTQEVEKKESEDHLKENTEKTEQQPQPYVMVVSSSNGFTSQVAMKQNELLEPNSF
Another assay deals with T4, EHF (Homo sapiens, UniProt Q9NZC4 1-300).
T4 sequence: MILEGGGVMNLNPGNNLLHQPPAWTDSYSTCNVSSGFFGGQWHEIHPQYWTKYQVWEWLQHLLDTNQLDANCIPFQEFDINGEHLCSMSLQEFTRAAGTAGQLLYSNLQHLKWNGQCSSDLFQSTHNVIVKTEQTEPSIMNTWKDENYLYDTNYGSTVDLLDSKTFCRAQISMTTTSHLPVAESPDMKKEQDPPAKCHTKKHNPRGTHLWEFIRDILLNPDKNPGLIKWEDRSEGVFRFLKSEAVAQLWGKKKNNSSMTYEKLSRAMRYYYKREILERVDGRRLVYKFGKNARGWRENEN
The settings on record: protein: recombinant; tags: N-terminal GST; dsDNA, one strand shown. Put shortly: as §1

The target of the next assay is ETV5 (Homo sapiens, UniProt P41161 1-510). The settings on record: protein: recombinant; tags: N-terminal GST; dsDNA, one strand shown. Put shortly:
as §1

In a further assay the target is HSF1 (Homo sapiens, UniProt Q00613 1-529). The settings on record: protein: recombinant; tags: N-terminal GST; chain copies: 3; dsDNA, one strand shown. Put shortly: as §1
Chain of HSF1 (Q00613 whole entry): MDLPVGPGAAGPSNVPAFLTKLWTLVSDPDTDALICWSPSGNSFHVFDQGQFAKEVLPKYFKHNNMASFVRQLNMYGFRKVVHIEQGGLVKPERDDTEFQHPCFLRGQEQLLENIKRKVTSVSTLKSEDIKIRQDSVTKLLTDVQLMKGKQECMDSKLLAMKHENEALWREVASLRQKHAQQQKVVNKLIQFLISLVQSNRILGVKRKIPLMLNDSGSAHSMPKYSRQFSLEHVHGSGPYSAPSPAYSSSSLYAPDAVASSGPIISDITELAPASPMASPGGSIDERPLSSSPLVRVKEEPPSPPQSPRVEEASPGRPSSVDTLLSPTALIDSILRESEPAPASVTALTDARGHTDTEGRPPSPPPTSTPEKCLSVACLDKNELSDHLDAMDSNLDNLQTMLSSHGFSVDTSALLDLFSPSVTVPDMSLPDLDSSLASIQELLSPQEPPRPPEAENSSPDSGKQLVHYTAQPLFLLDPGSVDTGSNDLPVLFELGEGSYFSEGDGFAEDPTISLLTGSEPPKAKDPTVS
A further assay has as its target ELF4 (Homo sapiens, UniProt Q99607 1-663). The settings on record: protein: recombinant; tags: N-terminal GST; dsDNA, one strand shown. Put shortly:
as §1

The target of another assay is T5, ELK4 (Homo sapiens, UniProt P28324-2 1-405).
T5 sequence: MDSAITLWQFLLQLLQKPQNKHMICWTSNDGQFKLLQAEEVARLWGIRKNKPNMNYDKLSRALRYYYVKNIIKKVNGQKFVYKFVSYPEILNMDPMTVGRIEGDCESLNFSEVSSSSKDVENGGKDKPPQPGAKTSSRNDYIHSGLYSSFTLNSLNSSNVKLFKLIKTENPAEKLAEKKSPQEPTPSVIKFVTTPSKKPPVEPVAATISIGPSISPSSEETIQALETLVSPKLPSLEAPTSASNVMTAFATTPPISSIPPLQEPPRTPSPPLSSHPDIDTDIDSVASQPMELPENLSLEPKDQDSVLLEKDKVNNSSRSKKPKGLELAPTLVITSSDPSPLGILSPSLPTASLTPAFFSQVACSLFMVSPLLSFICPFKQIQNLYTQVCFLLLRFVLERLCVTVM
The settings on record: protein: recombinant; tags: N-terminal GST; dsDNA, one strand shown. The gist of the method:
as §1

For a further assay, the target named is T6, ETV2 (Homo sapiens, UniProt O00321 1-342).
T6 sequence: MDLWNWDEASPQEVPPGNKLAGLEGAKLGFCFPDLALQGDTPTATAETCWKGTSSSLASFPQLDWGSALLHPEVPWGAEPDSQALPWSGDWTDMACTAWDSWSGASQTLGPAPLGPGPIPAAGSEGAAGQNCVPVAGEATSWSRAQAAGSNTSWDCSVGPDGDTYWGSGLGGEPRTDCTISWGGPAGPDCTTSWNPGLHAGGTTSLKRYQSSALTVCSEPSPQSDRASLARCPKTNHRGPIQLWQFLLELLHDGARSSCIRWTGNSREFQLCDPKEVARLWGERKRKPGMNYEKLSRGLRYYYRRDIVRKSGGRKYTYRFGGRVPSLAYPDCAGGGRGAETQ
The settings on record: protein: recombinant; tags: N-terminal GST; dsDNA, one strand shown. Put shortly:
as §1

A further assay has as its target T7, ELF3 (Homo sapiens, UniProt P78545 1-371).
T7 sequence: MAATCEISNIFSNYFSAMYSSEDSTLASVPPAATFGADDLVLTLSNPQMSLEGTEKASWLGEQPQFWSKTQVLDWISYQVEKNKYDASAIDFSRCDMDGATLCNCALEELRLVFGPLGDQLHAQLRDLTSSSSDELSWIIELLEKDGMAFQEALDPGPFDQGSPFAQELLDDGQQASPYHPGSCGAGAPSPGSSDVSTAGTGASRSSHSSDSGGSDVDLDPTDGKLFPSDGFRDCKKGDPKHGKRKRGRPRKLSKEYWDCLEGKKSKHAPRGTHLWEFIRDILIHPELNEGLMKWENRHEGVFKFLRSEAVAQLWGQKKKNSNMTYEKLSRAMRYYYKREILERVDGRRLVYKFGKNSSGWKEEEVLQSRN
The settings on record: protein: recombinant; tags: N-terminal GST; dsDNA, one strand shown. Put shortly:
as §1

For a further assay, the target named is ETV1 (Homo sapiens, UniProt P50549 1-477). The settings on record: protein: recombinant; tags: N-terminal GST; dsDNA, one strand shown. The gist of the method: as §1
Chain of ETV1 (P50549 whole entry): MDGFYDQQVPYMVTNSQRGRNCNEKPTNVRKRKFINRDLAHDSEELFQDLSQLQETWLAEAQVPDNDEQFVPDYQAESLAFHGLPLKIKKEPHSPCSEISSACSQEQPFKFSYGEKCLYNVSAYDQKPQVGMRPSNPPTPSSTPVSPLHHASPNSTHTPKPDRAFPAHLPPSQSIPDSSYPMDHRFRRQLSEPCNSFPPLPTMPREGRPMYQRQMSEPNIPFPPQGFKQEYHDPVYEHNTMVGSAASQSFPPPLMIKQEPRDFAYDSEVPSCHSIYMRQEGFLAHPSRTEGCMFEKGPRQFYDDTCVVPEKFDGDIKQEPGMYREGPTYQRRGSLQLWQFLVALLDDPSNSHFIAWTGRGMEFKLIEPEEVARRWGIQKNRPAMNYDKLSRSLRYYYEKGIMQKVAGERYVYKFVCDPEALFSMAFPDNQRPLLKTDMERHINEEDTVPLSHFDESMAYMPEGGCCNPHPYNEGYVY
The target in another assay is T8, ERG (Homo sapiens, UniProt P11308 1-479).
T8 sequence: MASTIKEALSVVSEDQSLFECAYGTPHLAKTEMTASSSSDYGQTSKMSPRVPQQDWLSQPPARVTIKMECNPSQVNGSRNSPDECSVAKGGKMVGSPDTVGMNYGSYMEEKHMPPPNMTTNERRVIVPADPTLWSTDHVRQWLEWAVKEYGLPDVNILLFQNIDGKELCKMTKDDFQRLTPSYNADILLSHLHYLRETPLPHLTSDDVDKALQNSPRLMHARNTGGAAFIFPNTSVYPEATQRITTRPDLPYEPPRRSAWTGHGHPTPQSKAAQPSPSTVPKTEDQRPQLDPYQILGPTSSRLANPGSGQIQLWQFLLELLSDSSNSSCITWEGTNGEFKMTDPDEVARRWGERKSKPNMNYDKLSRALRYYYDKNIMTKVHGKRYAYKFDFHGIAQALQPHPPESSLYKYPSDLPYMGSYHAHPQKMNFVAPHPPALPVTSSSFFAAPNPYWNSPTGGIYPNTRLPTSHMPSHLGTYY
The settings on record: protein: recombinant; tags: N-terminal GST; dsDNA, one strand shown. The gist of the method:
as §1

A further assay addresses SPIB (Homo sapiens, UniProt Q01892 1-262). The settings on record: protein: recombinant; tags: N-terminal GST; dsDNA, one strand shown. Put shortly:
as §1

Another assay concerns the target T9, ELK3 (Homo sapiens, UniProt P41970 1-407).
T9 sequence: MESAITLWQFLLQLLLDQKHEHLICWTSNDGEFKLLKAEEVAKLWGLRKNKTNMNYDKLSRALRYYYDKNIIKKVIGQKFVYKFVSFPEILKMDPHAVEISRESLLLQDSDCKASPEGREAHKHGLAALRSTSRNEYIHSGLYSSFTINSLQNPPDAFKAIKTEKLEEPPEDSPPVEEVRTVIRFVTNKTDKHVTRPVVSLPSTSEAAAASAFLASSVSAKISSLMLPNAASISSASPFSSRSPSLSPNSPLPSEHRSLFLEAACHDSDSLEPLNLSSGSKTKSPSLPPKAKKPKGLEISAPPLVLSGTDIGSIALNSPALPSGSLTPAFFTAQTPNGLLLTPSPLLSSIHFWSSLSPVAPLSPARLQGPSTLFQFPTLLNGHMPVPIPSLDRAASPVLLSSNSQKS
The settings on record: protein: recombinant; tags: N-terminal GST; dsDNA, one strand shown. Put shortly: as §1

Another assay deals with T10, FEV (Homo sapiens, UniProt Q99581 1-238).
T10 sequence: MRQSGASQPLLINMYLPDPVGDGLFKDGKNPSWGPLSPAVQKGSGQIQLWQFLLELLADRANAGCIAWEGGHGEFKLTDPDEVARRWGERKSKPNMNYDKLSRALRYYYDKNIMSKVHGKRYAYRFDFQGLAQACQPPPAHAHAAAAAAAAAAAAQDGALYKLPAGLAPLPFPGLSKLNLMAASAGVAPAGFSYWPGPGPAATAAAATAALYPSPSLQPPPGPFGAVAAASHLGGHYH
The settings on record: protein: recombinant; tags: N-terminal GST; dsDNA, one strand shown. Put shortly: as §1

Another assay has as its target CRX (Homo sapiens, UniProt O43186 1-299). The settings on record: protein: recombinant; tags: N-terminal GST; dsDNA, one strand shown. Put shortly: as §1

Chain of ELF4 (Q99607 whole entry): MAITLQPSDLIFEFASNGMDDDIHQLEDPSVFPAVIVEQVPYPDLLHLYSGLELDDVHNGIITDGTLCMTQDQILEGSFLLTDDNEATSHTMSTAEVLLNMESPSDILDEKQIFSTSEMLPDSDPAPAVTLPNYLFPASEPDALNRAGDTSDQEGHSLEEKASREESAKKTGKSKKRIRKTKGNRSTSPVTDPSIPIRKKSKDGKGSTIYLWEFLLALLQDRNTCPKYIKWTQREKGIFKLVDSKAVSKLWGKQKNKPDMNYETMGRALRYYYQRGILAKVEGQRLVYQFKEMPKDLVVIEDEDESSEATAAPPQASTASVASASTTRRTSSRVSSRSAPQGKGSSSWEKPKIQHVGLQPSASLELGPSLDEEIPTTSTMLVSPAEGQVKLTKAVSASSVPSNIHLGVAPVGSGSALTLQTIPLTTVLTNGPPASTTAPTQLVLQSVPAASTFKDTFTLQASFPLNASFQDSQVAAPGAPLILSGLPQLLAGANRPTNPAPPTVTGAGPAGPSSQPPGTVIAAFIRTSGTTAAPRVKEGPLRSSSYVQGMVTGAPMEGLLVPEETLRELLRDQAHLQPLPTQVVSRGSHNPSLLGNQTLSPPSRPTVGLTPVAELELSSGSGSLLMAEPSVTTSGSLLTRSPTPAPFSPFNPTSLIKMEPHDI
Chain of ETV5 (P41161 whole entry): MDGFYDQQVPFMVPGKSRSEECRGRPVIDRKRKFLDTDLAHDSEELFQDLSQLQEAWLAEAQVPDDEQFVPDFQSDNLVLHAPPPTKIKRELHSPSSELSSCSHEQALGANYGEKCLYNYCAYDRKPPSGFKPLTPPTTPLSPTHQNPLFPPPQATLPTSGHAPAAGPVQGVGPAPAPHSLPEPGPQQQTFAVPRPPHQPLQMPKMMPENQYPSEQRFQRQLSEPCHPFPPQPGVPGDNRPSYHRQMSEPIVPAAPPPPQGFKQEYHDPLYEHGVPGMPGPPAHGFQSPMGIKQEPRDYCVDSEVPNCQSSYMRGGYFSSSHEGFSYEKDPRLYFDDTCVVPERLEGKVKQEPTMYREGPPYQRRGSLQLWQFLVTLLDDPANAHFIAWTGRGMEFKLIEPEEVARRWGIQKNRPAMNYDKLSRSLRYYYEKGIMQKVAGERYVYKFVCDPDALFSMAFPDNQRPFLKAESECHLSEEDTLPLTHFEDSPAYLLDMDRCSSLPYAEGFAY
Chain of CRX (O43186 whole entry): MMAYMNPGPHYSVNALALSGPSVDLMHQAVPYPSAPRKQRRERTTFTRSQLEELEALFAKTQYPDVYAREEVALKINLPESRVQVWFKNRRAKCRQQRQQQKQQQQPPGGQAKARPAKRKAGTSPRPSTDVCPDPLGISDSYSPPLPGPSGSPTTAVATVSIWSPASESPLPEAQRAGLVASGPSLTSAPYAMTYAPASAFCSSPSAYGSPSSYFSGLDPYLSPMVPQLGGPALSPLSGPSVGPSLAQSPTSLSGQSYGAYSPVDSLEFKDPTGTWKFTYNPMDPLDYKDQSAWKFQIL
Chain of SPIB (Q01892 whole entry): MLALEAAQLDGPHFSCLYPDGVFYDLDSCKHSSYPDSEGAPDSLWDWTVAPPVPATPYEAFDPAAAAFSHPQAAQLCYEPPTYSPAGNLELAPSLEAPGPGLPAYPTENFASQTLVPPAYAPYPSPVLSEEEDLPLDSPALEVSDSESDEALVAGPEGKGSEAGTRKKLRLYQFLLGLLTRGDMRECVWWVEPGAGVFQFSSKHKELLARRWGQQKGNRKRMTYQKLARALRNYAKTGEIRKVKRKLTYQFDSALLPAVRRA

In the case of GAACCA, the binding signal in the assay with FLI1 was 1.02 fold enrichment (6-mer frequency, TF over GST control); with ELK1, 1.05 fold enrichment (6-mer frequency, TF over GST control); with GABPA, 1.05 fold enrichment (6-mer frequency, TF over GST control); with ELF1, 1.05 fold enrichment (6-mer frequency, TF over GST control); with EHF, 1.08 fold enrichment (6-mer frequency, TF over GST control); with ETV5, 1.02 fold enrichment (6-mer frequency, TF over GST control). Also, the binding signal with HSF1 was 1.03 fold enrichment (6-mer frequency, TF over GST control); with ELF4, 1.02 fold enrichment (6-mer frequency, TF over GST control); with ELK4, 1.06 fold enrichment (6-mer frequency, TF over GST control); with ETV2, 1.02 fold enrichment (6-mer frequency, TF over GST control); with ELF3, 1.09 fold enrichment (6-mer frequency, TF over GST control); in the assay with ETV1, 1 fold enrichment (6-mer frequency, TF over GST control).
Take TCAAGG: the binding signal in the assay with FLI1 is 1.05 fold enrichment (6-mer frequency, TF over GST control); with ELK1, 1.05 fold enrichment (6-mer frequency, TF over GST control); in the assay with GABPA, 1.05 fold enrichment (6-mer frequency, TF over GST control); with ERG, 1.1 fold enrichment (6-mer frequency, TF over GST control); in the assay with ELF1 it was 1.07 fold enrichment (6-mer frequency, TF over GST control); with EHF, 1.09 fold enrichment (6-mer frequency, TF over GST control). For the same sequence, the binding signal in the assay with SPIB is 1.04 fold enrichment (6-mer frequency, TF over GST control); in the assay with ELK3, 1.19 fold enrichment (6-mer frequency, TF over GST control); with FEV, 1.08 fold enrichment (6-mer frequency, TF over GST control); with ETV5, 1.03 fold enrichment (6-mer frequency, TF over GST control); with HSF1, 1.04 fold enrichment (6-mer frequency, TF over GST control); in the assay with ELF4 it was 1.01 fold enrichment (6-mer frequency, TF over GST control). For the same sequence, the binding signal is 1.07 fold enrichment (6-mer frequency, TF over GST control) in the assay with ELK4; 1.19 fold enrichment (6-mer frequency, TF over GST control) in the assay with ETV2; 1.09 fold enrichment (6-mer frequency, TF over GST control) in the assay with CRX; 1.12 fold enrichment (6-mer frequency, TF over GST control) with ETV1.
